Reference: PubChem BioAssay AID1117319 (Southern Research Institute, 2015)
Several values for one entry are separate records, joined by “and”; a condition that tells them apart may be missing. Equal values may be shown once. In all, about 260,000 compounds went through this assay and about 1,500 (0.58%) were called active. Not shown: some 5% with an inconclusive outcome.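 Rule for the calls: active = inhibition above a set limit at one or more doses, reproduced on every date tested; inconclusive = results disagree between test dates, or hit never tested in dose response; inactive = the rest.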 A selection follows. Results with a measured potency or affinity are listed apart.

molecular target: Virion infectivity factor (Human immunodeficiency virus type 1 group M subtype B (isolate BH10)) + Virion infectivity factor (Human immunodeficiency virus type 1 group M subtype B (isolate BRU/LAI)) + Virion infectivity factor (Human immunodeficiency virus type 1 group M subtype B (isolate PCV12)) + Virion infectivity factor (Human immunodeficiency virus type 1 group M subtype B (isolate HXB2)) + DNA dC->dU-editing enzyme APOBEC-3G (Homo sapiens) (UniProt P69720+P69721+P69722+P69723+Q9HC16); test: inhibitors of Vif binding to APOBEC3G peptide, primary screen, biochemical, TR-FRET, GST-Vif 1-94, biotin-A3G peptide, dose response retest (AID 1117319); conditions: hits give high values;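 note: Vif residues 1-94 fused to GST binding biotinylated APOBEC3G peptide 110-148; 0% = full assay without inhibitor and 100% = GST in place of GST-Vif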

inhibition, inactive:
Cc1cc2c(cc1C)NC1=C(N2)OC(c2cccc(O)c2)C1=O (configuration not stated) 5.24%
NS(=O)(=O)c1ccc(CCNC(=O)CSc2ccsc2[N+](=O)[O-])cc1 4.39%
CC(=O)N1CCN(C(=O)CCNC(=O)c2ccc(Br)cc2)CC1 0.92%
CCN1CCN(c2nc3ccccn3c(=O)c2/C=C(\C#N)S(=O)(=O)c2ccccc2)CC1 -0.55%
COC(=O)c1ccc(C(=O)NN)cc1 -8.26%
Cc1cccc(NC(=O)Cc2ccc(F)cc2)c1 -2.86%
Cc1ccc(NC(=O)CCc2nc(-c3cccs3)no2)c(Br)c1 0.83%
Fc1ccccc1/C=C/c1ccc2ccccc2n1 1.57%
C(=C\c1ccc2ccccc2n1)/c1ccccc1 10.9%
CN(C)c1c2ccccc2nc2c(F)c(F)c(F)c(F)c12 -2.85%
Cc1c(N(C)C)nc2ccccc2c1N -3.71%
CNC(=O)COc1coc(CN2CCN(c3cccc(Cl)c3)CC2)cc1=O 6.04%
CCOC(=O)N/N=C(/c1ccccc1)C1CCCCC1 -4.75%
CCOc1ccccc1OCC(=O)NC1CCCCC1 -0.58%
CCN(C(=O)COC(=O)/C=C/c1cnc2ccccc2n1)c1ccccc1 -2.53%
CCOCC(=O)OCC(=O)Nc1cc(OC)c([N+](=O)[O-])cc1C 7.7%
COc1cccc(-c2nnc(SCC(=O)Nc3cc(C)ccc3OC)n2N)c1 3.89%
CCn1cc[n+](C)c1P(c1ccccc1)c1ccccc1 3.82%
COCCCn1c(=O)c2sccc2n2c(CCCC(=O)NCc3ccccc3OC)nnc12 -3.09%
O=[N+]([O-])c1ccc(Cl)c(S(=O)(=O)NC2=NCCC2)c1 -7.04%
Cc1ccc([N+](=O)[O-])cc1S(=O)(=O)Nc1cccc(S(=O)(=O)NC2=NCCC2)c1 3.32%
CC1(C)CC(=O)C=C(c2n[nH]nc2-c2ccc(F)c(F)c2)C1 -13.9%
CCOC(=O)c1cc(-c2ccc(OC)cc2OC)nn1-c1ccc(C(=O)O)cc1 4.72%
CC(C)N1CCc2c(sc(NC(=O)c3ccc(S(=O)(=O)N4CCOCC4)cc3)c2C(N)=O)C1 -2.18%
CN1CCc2c(sc(NC(=O)c3ccc(S(=O)(=O)N4CCOCC4)cc3)c2C(N)=O)C1 18.7%
Cc1c(C(=O)N(C)Cc2nc3ccccc3c(=O)[nH]2)oc2ccccc12 -2.36%
Cc1ccc(C2CC(=O)C=C(NCC(C)C)C2)cc1 (configuration not stated) 3.68%
O=C1C=C(Nc2ccc(Cl)cc2Cl)CC(c2ccco2)C1 (configuration not stated) 2.86%
Cc1ccc(NC2=CC(=O)CC(c3ccco3)C2)c(N)c1 (configuration not stated) 23.3%
O=C1C=C(NCc2ccc(Cl)cc2)CC(c2ccco2)C1 (configuration not stated) 32.3%
Cc1ccnc(NC(=O)c2ccc3c(c2)OCO3)c1 4.65%
Cc1cc(C)c2c(c1)/C(=N\N=c1\sc3ccccc3n1C)C(=O)N2 0.52%
Cc1cccc2c1NC(=O)C2=O 32.4%
COc1ccc(OC)c(NC(=O)CCN2CCN(C)CC2)c1 2.28%
COc1ccc(OC)c(NC(=O)CCN2CCCCC2)c1 -3.02%
N#Cc1cccc(NC(=O)CSc2nnc(-c3n[nH]c4ccccc34)o2)c1 -4.45%
CCCn1c(C)cc(C(=O)CN2C(=O)c3ccccc3S2(=O)=O)c1C 0.72%
CCn1c(C)cc(C(=O)CN2C(=O)c3ccccc3S2(=O)=O)c1C 6.44%
Cc1cc(C(=O)COC(=O)c2ccccc2O)c(C)n1CC1CCCO1 (configuration not stated) -14.1%
Cc1ccc(-n2nnnc2SCC(=O)c2cc(C)n(CC3CCCO3)c2C)cc1 (configuration not stated) -3.58%
Cc1cc(C(=O)COC(=O)c2ccccc2Br)c(C)n1CC1CCCO1 (configuration not stated) 30.3%
Cc1cccc(-n2nnnc2SCC(=O)c2cc(C)n(CC3CCCO3)c2C)c1 (configuration not stated) 22.8%
COc1ccc(OCC(=O)Nc2ccc(OC)c(S(=O)(=O)N3CCCCC3)c2)cc1 -0.4%
N#CC1=C(S)N=C(N)C(c2nc(-c3ccccc3)cs2)C12CCCCC2 (configuration not stated) 13.7%
CCOC(=O)c1ccc(NC(=O)CSc2nnc(Cn3c(=O)sc4ccccc43)n2C)cc1 -11.7%
O=C(CN(C(=O)CNS(=O)(=O)c1ccc(F)cc1)C1CCCC1)NCc1ccco1 -8.82%
COC(=O)Cn1cnc2c(nnn2-c2ccc(OC)cc2)c1=O -8.1%
O=C(/C=N/O)NCc1cccnc1 -3.6%
O=C(N=C1SC2CS(=O)(=O)CC2N1c1ccc(Br)cc1)C1CCCO1 (configuration not stated) 2.67%
NC(=O)CN1C(=O)/C(=c2\sc3nc(=O)c(Cc4ccccc4)nn3c2=O)c2ccccc21 -13.2%
COC(=O)c1cc(Br)c(=O)n(CC(C)C)c1 4.6%
CC(C)c1cc(C(=O)OCC(=O)NC2CC2)c(O)c(C(C)C)c1 1.52%
Nc1cc(C(=O)O)ccc1N1CCCCCC1 8.01%
CC1CCCCN1c1ccc(N)cc1C(N)=O (configuration not stated) 0.06%
COC(=O)c1ccc(N2CCCCC2)c(N)c1 24.1%
NC(=O)c1cc(N)ccc1N1CCCCC1 -6.02%
Cc1cccc(NC(=O)C2SC(=Nc3c(C)cccc3C)C(C(=O)N3CCOCC3)=C2N)c1 (configuration not stated) 13.6%
N#Cc1ccccc1CN1C(=O)NC(Cc2c[nH]c3ccccc23)C1=O (configuration not stated) -3.01%
COc1ccc(C(=O)N/N=C/c2ccc(SC)cc2)cc1 -0.44%
COc1ccc(/C=N/NC(=O)c2ccc3c(c2)OCO3)cc1 -0.02%
CSCCC(NC(=O)c1ccccc1)C(=O)N/N=C(\C)c1ccccc1 (configuration not stated) -5.06%
Nc1cc(C(=O)O)ccc1Nc1ccccc1 13%
Nc1cccc(Nc2ccccc2)c1 1.33%
Cc1ccc(Nc2ccc(C(=O)O)cc2N)cc1 15%
Cc1ccc(NS(=O)(=O)c2cc(N)ccc2Cl)c(C)c1 28.9%
Cc1ccc(-n2cc(-c3ccccc3)c3c(NN4CCOCC4)ncnc32)cc1 21%
COc1cc2nc(N(CCN(C)C)C(=O)c3ccc4ccccc4c3)sc2cc1OC -3.84%
O=C1COc2ccc(C(=O)COC(=O)Cc3ccc(F)cc3)cc2N1 -9.09%
Nc1c(C(=O)OCC(=O)Nc2ccc(Cl)cc2[N+](=O)[O-])[nH]c(=O)[nH]c1=O -3.88%
CCc1cc2cccc(C)c2nc1SCC(=O)N1CCN(C(=O)c2ccco2)CC1 5.89% and -1.51%
CCc1cc2cc(C)ccc2nc1SCC(=O)N1CCN(C(=O)c2ccco2)CC1 3.37%
Cc1cccc(N2CCN(C(=O)c3ccccc3NC(=O)C3=CSCCO3)CC2C)c1 (configuration not stated) 0.87%
Cc1cc(=O)[nH]c2c3ccccc3nn12 -4.45%
CCOc1ccc(C2C(C(=O)OC)=C(C)N=C3SCCC(=O)N32)cc1OCC (configuration not stated) -1.89%
CC(C)C(NCc1c(Cl)cccc1Cl)C(=O)O (configuration not stated) -1.01%
c1ccc(COn2c(-c3ccccc3)nc3c2CCc2nonc2-3)cc1 -7.03%
COn1c(-c2ccccc2)nc2c1CCc1c-2no[n+]1[O-] 3.61%
Cc1c(C(=O)O)oc2c1C(=O)CC(C)(C)C2 -2.53%
CC1CC(C)CN(CC(C)(C)NS(=O)(=O)c2ccccc2)C1 (configuration not stated) 17.8%
O=C1C2C3C=CC(CC3)C2C(=O)N1c1ccc(Cl)cc1 (configuration not stated) 1.42%
CCN(CC)C(=O)[C@H]1C[C@H](CC(=O)NC(C)(C)C)C(=O)N2CCc3c([nH]c4cc(CCC(=O)N(C)C)ccc34)[C@]12C -0.23%
Cc1c(NS(=O)(=O)c2ccc(Cl)c(C(=O)OC(C)C(=O)NCc3ccco3)c2)c(=O)n(-c2ccccc2)n1C (configuration not stated) 5.59%
COc1ccccc1OCC(=O)NCc1ccco1 8.05%
O=C(COC(=O)Cc1ccc(F)cc1)NCc1ccco1 -14.6%
CC(C)(Oc1ccc(Cl)cc1)C(=O)NCC(c1ccco1)N1CCCCC1 (configuration not stated) 1.39%
COC(=O)CNC(=O)C(C)(C)Oc1ccc(Cl)cc1 -6.52%
COc1cccc(OC)c1C(=O)OCC(=O)NCc1ccco1 5.04%
O=C(COC(=O)Cc1ccc(Cl)c(Cl)c1)NCc1ccco1 7.25%
CNC(=S)N1CCN(c2ccc(Cl)c(Cl)c2)CC1 1.98%
O=C1CSC(c2ccc(Cl)c(Cl)c2)N1c1nccs1 (configuration not stated) 2.94%
CN(C)C(=O)c1ccc(NC(=O)CSc2nnc(-c3ccc4c(c3)OCO4)o2)cc1 1.62%
C/C(=N\Nc1ccc(F)cc1)c1ccc(N2CCOCC2)c(F)c1 6.07%
CC(=O)c1ccc(NC(=O)c2cnsn2)cc1 4.53%
CCN(CC)C(=O)[C@H]1C[C@H](CC(=O)NCCc2ccccn2)C(=O)N2CCc3c([nH]c4cc(CCC(=O)N(C)C)ccc34)[C@]12C 17.5%
CCNC(=S)N/N=C/c1c(C)nn(-c2cccc(Cl)c2)c1Cl 5.39%
CC(=O)C1=C(C)OC(N)=C(C#N)C1c1cc2cc(C)c(C)cc2nc1Cl (configuration not stated) 9.71%
CC(=O)C1=C(C)OC(N)=C(C#N)C1c1cc2cccc(C)c2nc1Cl (configuration not stated) -1.1%
